Source: PubChem BioAssay (National Center for Advancing Translational Sciences (NCATS))
The list is not random: actives were taken first. Their share in the collection is about 1.7%.
TRHR ag – agonists of human TRH receptor. TRHR cells, calcium flux fluo-8, FDSS agonist mode. activation, % at 2 µM. 360,000 tested, 0.18% active; in the data active means activation above about 30%
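TRHR-expressing cells loaded with fluo-8 calcium dye; 23 nL library compound pin-transferred, kinetic FDSS fluorescence (Ex 480/Em 530) recorded about 180 s for agonist-induced calcium release, before a 10 nM TRH EC20 addition for potentiator mode.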
TRPML1 inh – blocks the human TRPML1 channel | Q9GZU1 | TRPML1-inducible cells, Ca2+ dye fluorescence, FDSS; hits give low values; inhibition of EC80 agonist-evoked calcium signal | activity change, negative = inhibition, % (concentration not given with the values) | 390,000 tested, 0.02% active; in the data active means activity change below about -50%;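 further: stimulus is agonist 54-4 at its EC80 concentration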
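TRPML1-DL cells, Tet-induced overnight (~16 h, 37 °C) at 1,500 cells/well, were loaded with Ca8 no-wash dye plus quencher for 45-90 min at room temperature. Compounds were pinned during FDSS kinetic reading; agonist 54-4 at EC80 (4 uM final) then added.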
TRHR PAM – TRH receptor (human) allosteric enhancement. 360,000 tested, 0.66% active. P34981. TRHR cells, fluo-8 calcium fluorescence, EC20 TRH enhancement. enhancement, % at 2 µM; in the data active means enhancement above about 30%
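TRHR-expressing cells loaded with fluo-8 calcium dye were read kinetically (ex 480/em 530) during compound addition, then stimulated with an EC20 of TRH (10 nM final). Enhancement of the Gq-mediated intracellular calcium response was scored.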
hERG WT inh – KCNH2 (human, wildtype) channel inhibition; Q12809; U2OS, BacMam KCNH2, thallium flux FluxOr; hits give low values; activity change, % at 1.84 µM; 340,000 tested, 0.37% active; AID 720551;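 active means maximum activity change below -70%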
Target sequence (Q12809 whole entry, looked up): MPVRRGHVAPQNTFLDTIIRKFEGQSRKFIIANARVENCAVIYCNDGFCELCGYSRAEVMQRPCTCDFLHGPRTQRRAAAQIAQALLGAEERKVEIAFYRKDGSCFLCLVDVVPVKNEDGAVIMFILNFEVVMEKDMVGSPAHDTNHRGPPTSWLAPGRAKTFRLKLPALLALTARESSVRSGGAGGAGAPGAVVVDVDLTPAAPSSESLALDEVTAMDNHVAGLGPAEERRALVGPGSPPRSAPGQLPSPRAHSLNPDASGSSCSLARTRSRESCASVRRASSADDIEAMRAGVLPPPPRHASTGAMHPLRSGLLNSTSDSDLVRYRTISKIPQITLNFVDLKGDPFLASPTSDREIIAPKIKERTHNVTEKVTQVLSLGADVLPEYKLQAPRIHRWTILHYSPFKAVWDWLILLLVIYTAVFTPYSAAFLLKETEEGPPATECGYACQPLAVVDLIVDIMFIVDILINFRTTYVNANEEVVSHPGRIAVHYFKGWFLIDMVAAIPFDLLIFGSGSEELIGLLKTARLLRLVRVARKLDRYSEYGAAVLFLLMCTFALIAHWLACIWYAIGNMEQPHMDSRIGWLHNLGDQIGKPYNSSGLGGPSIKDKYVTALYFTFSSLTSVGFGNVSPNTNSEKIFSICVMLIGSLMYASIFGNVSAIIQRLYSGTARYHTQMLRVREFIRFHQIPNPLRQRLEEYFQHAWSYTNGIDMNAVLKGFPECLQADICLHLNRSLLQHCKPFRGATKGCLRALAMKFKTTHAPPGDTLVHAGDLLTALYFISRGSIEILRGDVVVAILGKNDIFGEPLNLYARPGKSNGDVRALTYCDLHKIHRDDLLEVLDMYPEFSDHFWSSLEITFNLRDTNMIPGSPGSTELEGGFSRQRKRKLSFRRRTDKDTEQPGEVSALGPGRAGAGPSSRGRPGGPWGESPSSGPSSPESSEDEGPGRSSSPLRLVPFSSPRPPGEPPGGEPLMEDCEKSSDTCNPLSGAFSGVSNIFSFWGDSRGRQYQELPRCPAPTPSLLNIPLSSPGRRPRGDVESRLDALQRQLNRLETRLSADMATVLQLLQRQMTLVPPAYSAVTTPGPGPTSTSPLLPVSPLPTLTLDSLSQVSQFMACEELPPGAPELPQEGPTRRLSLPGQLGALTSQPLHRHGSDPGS
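U2OS cells were transduced with wild-type KCNH2 virus (2.03 x 10^8 / mL) for 4 h at room temperature, then cultured overnight at 37 C. Thallium flux was read with FluxOr dye. Rate constants were normalized to DMSO controls.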
TRPML1 ag – human mucolipin-1 channel agonism; TRPML1-expressing cells, Ca2+ dye fluorescence, FDSS; activation, % (concentration not given with the values); 410,000 tested, 0.12% active; in the data active means activation above about 50%
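Calcium fluorescence on an FDSS kinetic reader gave the read-out. Tet-induced TRPML1-DL cells were plated overnight, dye-loaded (Ca8 with quencher, 45-90 min, room temperature, dark), then read 110 s after compound addition, and again 110 s after 4uM final 54-4 (EC80).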
KCNH2 3.1 block – blocks the human KCNH2 3.1 channel isoform | U2OS KCNH2 3.1, thallium flux FluxOr; hits give low values | 340,000 tested, 0.95% active | AID 720553 | activity change, % (tested at about 1.8 µM);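 active means maximum activity change below -70%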;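 further: thallium influx rate constant from kinetic fluorescence after stimulation buffer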
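Normalized rate constant (relative to positive and negative DMSO controls) derived from a 2 min kinetic fluorescence read after stimulation; U2OS cells expressing the 3.1 isoform via virus at 1.77 x 10^8 /mL.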
Each line names hits and unclear results; the compound was inactive in the other large screens.

COc1ccccc1NC(=O)COC(=O)c1ccc2ccccc2n1	none (no result: TRHR ag, TRHR PAM)
O=C(COC(=O)/C=C/c1ccc(C(F)(F)F)cc1)NCc1ccco1	none
CN1CCN(CC(=O)Nc2c(C(=O)c3ccccc3)oc3ccccc23)CC1	hERG WT inh -101, KCNH2 3.1 block -106
Cc1cc(C)c(O)c(-c2n[nH]c3c2C(c2cccc(O)c2)N(Cc2ccco2)C3=O)c1 (centres undefined)	hERG WT inh -91 (no result: TRPML1 inh, TRPML1 ag)
CN(C)C(CNC(=O)c1ccc(-c2ccccc2)cc1)c1ccccc1 (centres undefined)	TRHR PAM 31.0
CS(=O)(=O)c1ccccc1NC(=O)COc1ccccc1C(=O)Nc1ccccc1	none (no result: TRHR ag, TRPML1 inh, TRHR PAM, hERG WT inh, KCNH2 3.1 block)
COc1cc(OC)c(/C=C/c2c3ccccc3cc[n+]2C)c(OC)c1	none (no result: TRHR ag, TRPML1 inh, TRHR PAM, hERG WT inh, KCNH2 3.1 block)
CN1/C(=C\C(=S)NC(=O)c2cccc(Br)c2)C(C)(C)c2ccccc21	none
CN(C)C(CNC(=O)c1ccc(C(=O)c2ccccc2)cc1)c1ccccc1 (centres undefined)	none
O=C(NC(=S)NCc1ccccc1)c1cccnc1	hERG WT inh -78
CC(C)(C)n1ncc2c(=O)n(Cc3ccc(F)cc3F)cnc21	none (no result: TRHR ag, TRHR PAM, hERG WT inh, KCNH2 3.1 block)
COCCn1c2nc(=O)n(-c3ccccc3)c(=O)c-2nc2ccccc21	TRPML1 ag 59 (no result: TRHR ag, TRHR PAM)
COc1nc(N2CCCC2)nc(-n2nnc(C(C)=O)c2C)n1	none
O=C(Nc1ccc(Br)cc1)C1CCCN(C2=NS(=O)(=O)c3ccccc32)C1 (centres undefined)	none
COc1cc(/C=C(\C#N)c2ccccn2)cc(OC)c1O	TRHR ag 47
CCOc1ccc(CCNC(=O)COC(=O)CSc2ccc(C)cc2)cc1OCC	none
CN1/C(=C\C=C2/C(=O)Oc3ccccc3C2=O)C(C)(C)c2ccccc21	TRHR ag 217, hERG WT inh inconclusive, TRPML1 ag 99
COC(=O)c1ccc2c(=O)n(Cc3ccco3)c(SCC(=O)Nc3ccc(C)c(Cl)c3)nc2c1	KCNH2 3.1 block -75
COc1ccc(OCCN2CCN(C(=O)c3ccc(OC)cc3)CC2)cc1	none
COc1ccc2c(COC(=O)[C@@H]3CCCN3S(=O)(=O)c3ccc(Cl)cc3)cc(=O)oc2c1	none
COc1ccccc1CNS(=O)(=O)c1ccc2[nH]c3c(c2c1)CCCCC3	none (no result: hERG WT inh, KCNH2 3.1 block)
COc1ccc(-c2ncn(CCC#N)c2[N+](=O)[O-])cc1	TRHR PAM 33
c1ccc(OCCN2CCN(C(c3ccccc3)c3ccccc3)CC2)cc1	KCNH2 3.1 block -96.1
COc1ccc(-n2c(C)nc3cc(C(=O)NCCN4CCOCC4)ccc32)cc1	hERG WT inh -183
CCO[C@@H]1OC(C(=O)N2CCN(Cc3ccc4c(c3)OCO4)CC2)=C[C@H](C2CC2)[C@H]1CCCO	none
CC1Cc2cc(S(=O)(=O)NCCC(=O)NCc3ccc(F)cc3)ccc2N1C(=O)C1CC1 (centres undefined)	hERG WT inh -87.0
COc1ccc(NC(=O)C2CCN(S(=O)(=O)c3ccc4c(c3)CC(C)N4C(C)=O)CC2)c(OC)c1 (centres undefined)	none
COC(=O)c1ccc(/C=C/C(=O)c2ccc(OC)c(OC)c2)cc1	TRHR PAM 36
Cc1ccc(C)c(N2CCN(C(=O)c3cnn(C(C)(C)C)c3C3CCN(C(=O)OC(C)(C)C)CC3)CC2)c1	TRPML1 ag 51 (no result: hERG WT inh, KCNH2 3.1 block)
O=C(CN1CCN(S(=O)(=O)c2ccc(Br)s2)CC1)N1CCCCC1	hERG WT inh -227
O=c1cc(-c2ccccc2)nc2n1Cc1ccccc1-2	TRHR PAM 31
CC1(c2ccccc2)NC(=O)N(CC(=O)NNC(=O)c2cccc(Cl)c2)C1=O (centres undefined)	none
S=C(NCc1ccccc1)NNc1nc2ccccc2[nH]1	KCNH2 3.1 block -74
